Test results reported in PubChem BioAssay (NCI).
Values joined by “and” are separate entries in the source; they are usually repeats but may differ in a detail not shown here. Equal entries are not always repeated. About 83,000 compounds went through this panel and 20% of them were active in at least one assay; those are over-represented in the sample as a whole.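 Single-dose data. Exposure time 48 hours. Values below 10 considered active.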 Unmarked numbers belong to inactive results. Active and inactive are the calls of the source.

Tests used:
Experiment in all cases: NCI-60 one-dose screen, 48 h (100 = growth as untreated, 0 = no growth, -100 = all killed)
SR leukemia = settings: 10 µM unless noted
RPMI-8226 leukemia = settings: 10 µM
OVCAR-8 ovarian = settings: 10 µM
OVCAR-5 ovarian = settings: 10 µM
OVCAR-4 ovarian = settings: 10 µM
SK-OV-3 ovarian = settings: 10 µM
IGROV1 ovarian = settings: 10 µM
OVCAR-3 ovarian = settings: 10 µM
HS 578T breast = settings: 10 µM
NCI/ADR-RES ovarian = settings: 10 µM

| Compound | growth (SR leukemia) | growth (RPMI-8226 leukemia) | growth (OVCAR-8 ovarian) | growth (OVCAR-5 ovarian) | growth (OVCAR-4 ovarian) | growth (SK-OV-3 ovarian) | growth (IGROV1 ovarian) | growth (OVCAR-3 ovarian) | growth (HS 578T breast) | growth (NCI/ADR-RES ovarian) |
| --- | --- | --- | --- | --- | --- | --- | --- | --- | --- | --- |
| O=C1NC(=O)c2cc([N+](=O)[O-])ccc21 | 95.3% | 71.2% | 94.4% | 101% | 117% | 105% | 103% | 110% | 127% | 113% |
| CCN(CC)c1ccc(NC(C(=O)c2ccccc2)c2ccccc2)cc1 (stereo unspecified) | 14.3% | 8.53% (active) | 9.32% (active) | 60.9% | 65.2% | 109% | 59.4% | -4.87% (active) | 46.1% | 25.4% |
| CCCCCCCCCCSC(=N)N | -25% (active) | -11% (active) | 61.5% | 77.4% | 76.7% | 77.5% | 46.1% | 67% | 81.1% | 69.3% |
| CN(C)C(=S)SC(=S)N(C)C | 42.6% and 52.1% | 62.7% | 107% and 96.6% | 106% and 108% | 72.9% and 32.9% | 115% and 110% | 96.2% and 94.3% | 98.8% and 96.2% | 106% and 102% | 104% and 101% |
| NC(=O)SCC(=O)NNc1ccccc1 | 111% | 105% | 93.8% | – | 104% | 100% | 103% | 107% | 100% | 95.5% |
| NNc1c2ccccc2nc2ccccc12 | 21.1% | 34.7% | 57.2% | 102% | 34.4% | 63.5% | 55% | 51.4% | – | 57.3% |
| CCC(C)(C)c1cc(O)c(C(C)(C)CC)cc1O | 45.1% | 22.3% | 65.9% | 49.2% | 28% | 57.2% | 64.8% | 37.2% | 31.9% | 39.2% |
| CS(=O)(=O)OC1CC(n2ccc(=O)[nH]c2=O)OC1COC(c1ccccc1)(c1ccccc1)c1ccccc1 (stereo unspecified) | 78% | 101% | 104% | 98% | 106% | 106% | 92% | 100% | 112% | 113% |
| COc1cccc2c1C(=O)c1c(O)c3c(c(O)c1C2=O)C[C@@](O)(C(C)=O)C[C@@H]3OC1CC(N)C(O)C(C)O1 (stereo partly specified) | -25.4% (active) | -23.9% (active) | – | -12.3% (active) | -3.17% (active) | 5.5% (active) | -29% (active) | -1.56% (active) | -69% (active) | 23.9% |
| CSC1SCC2C(=O)N(C)C(C(C)C)C(=O)OCC(NC(=O)c3cnc4ccccc4n3)C(=O)NC(C)C(=O)N(C)C1C(=O)N(C)C(C(C)C)C(=O)OCC(NC(=O)c1cnc3ccccc3n1)C(=O)NC(C)C(=O)N2C (stereo unspecified) | -37.7% (active) | -30% (active) | – | 2.94% (active) | 1.22% (active) | 15.5% | 0.149% (active) | 5.79% (active) | -60.8% (active) | 7.62% (active) |
